Laboratory results from PubChem BioAssay AID782 (Emory University Molecular Libraries Screening Center, 2007).
The campaign covered roughly 220,000 compounds. About 800 (0.36%) were called active. What follows is part of a selection rich in actives, with near analogues and random picks from the rest. Values without a mark were called inactive.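 How the source made its calls: active means inhibition above about 30% (limit read from the data); inactive means the rest.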

Each compound was assayed against Eukaryotic translation initiation factor 4E (Mus musculus) + Eukaryotic translation initiation factor 4 gamma 1 (Homo sapiens) (UniProt P63073+Q04637) (assay: blockers of eIF4G binding by eIF4E – biochemical, uHTS, TR-FRET, eIF4GI fragment, primary screen (AID 782;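 further: 0% = full FRET control wells and 100% = background wells lacking eIF4GI fragment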)). Details: TR-FRET eIF4E-eIF4GI(517-606) binding, 2 h; at 21.7 µM; active compounds read high.
Eukaryotic translation initiation factor 4E (Mus musculus) + Eukaryotic translation initiation factor 4 gamma 1 (Homo sapiens), sequence (P63073 whole entry, looked up, the tested form may be a part): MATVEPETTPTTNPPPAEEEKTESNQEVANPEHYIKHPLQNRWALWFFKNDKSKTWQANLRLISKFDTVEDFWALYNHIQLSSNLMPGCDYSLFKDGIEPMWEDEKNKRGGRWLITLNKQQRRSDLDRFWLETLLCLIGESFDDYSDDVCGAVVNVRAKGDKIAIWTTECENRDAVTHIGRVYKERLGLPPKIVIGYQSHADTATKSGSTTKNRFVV
Eukaryotic translation initiation factor 4E (Mus musculus) + Eukaryotic translation initiation factor 4 gamma 1 (Homo sapiens), sequence (Q04637 whole entry, looked up, the tested form may be a part): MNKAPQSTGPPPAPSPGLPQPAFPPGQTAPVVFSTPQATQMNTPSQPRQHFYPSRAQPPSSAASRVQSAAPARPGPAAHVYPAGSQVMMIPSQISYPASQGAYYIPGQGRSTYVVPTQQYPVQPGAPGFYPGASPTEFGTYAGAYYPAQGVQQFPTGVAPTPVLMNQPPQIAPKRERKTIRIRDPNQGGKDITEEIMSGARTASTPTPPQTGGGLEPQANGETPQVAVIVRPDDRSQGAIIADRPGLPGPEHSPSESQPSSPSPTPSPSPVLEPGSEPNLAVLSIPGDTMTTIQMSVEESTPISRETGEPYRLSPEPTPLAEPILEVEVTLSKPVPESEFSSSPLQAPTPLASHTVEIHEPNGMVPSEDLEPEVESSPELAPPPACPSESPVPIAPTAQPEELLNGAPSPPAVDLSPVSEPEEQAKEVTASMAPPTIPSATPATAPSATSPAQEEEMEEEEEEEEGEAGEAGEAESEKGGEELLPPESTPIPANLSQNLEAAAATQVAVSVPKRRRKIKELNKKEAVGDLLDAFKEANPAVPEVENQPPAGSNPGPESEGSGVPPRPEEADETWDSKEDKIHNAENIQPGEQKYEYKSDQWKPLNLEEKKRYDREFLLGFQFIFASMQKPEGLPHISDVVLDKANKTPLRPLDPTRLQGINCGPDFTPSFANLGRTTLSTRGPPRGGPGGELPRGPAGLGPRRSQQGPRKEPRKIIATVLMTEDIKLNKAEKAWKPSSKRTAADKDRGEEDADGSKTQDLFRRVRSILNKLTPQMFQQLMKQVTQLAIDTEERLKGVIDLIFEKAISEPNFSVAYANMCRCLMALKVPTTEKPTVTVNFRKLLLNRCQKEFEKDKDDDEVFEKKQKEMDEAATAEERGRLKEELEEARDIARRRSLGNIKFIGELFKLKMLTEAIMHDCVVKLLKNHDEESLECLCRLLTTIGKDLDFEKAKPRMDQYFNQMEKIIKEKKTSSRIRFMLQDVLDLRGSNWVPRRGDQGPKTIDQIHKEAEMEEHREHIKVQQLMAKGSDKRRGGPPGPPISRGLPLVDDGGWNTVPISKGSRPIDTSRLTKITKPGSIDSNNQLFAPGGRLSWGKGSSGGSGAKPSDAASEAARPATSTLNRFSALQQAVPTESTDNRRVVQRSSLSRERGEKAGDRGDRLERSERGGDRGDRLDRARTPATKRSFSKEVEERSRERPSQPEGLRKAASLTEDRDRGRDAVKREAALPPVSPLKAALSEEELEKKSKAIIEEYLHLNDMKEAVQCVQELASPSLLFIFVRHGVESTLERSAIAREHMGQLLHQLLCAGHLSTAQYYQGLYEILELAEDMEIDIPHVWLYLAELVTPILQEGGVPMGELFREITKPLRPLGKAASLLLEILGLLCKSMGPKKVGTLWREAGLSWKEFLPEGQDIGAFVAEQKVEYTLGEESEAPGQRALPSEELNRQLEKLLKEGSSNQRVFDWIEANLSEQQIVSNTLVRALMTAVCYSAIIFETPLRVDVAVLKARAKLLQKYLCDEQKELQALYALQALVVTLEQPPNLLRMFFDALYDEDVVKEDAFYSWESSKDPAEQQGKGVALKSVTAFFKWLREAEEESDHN

SMILES	inhibition
O=C(Cn1cnc2c(cnn2-c2ccccc2)c1=O)NCc1ccccc1	-7.03%
O=[N+]([O-])c1cccc(-c2nnc3c4ccccc4c4ccccc4n23)c1	13.6%
O=C(COC(=O)/C=C/c1ccc(S(=O)(=O)N2CCCCCC2)cc1)NCc1ccccc1Cl	2.41%
CCOC(=O)N1CCN(C(c2cccnc2)c2ccc3cccnc3c2O)CC1 (stereo not given)	41.4% [fluorescence artefact?] (active)
CCOc1cc(C(=O)OCC(=O)Nc2cccc(C)c2)ccc1OCC(=O)N1CCOCC1	0.63%
Fc1c(F)c(C(F)(F)F)c(F)c(F)c1N1CCN(c2ccc3nnc(C(F)(F)F)n3n2)CC1	35.1% [fluorescence artefact?] (active)
O=C(Cn1cnc2cc([N+](=O)[O-])ccc2c1=O)NC(=O)NCc1ccccc1	90.5% (active)
COc1ccc(C(=O)n2nc(-c3ccc(C)cc3)nc2N)cc1OC	-7.73%
Cc1ccc(C)c2c1cc(C)c1nnc(SCC(=O)Nc3cccc(C(=O)O)c3)n12	92.4% (active)
Oc1ccc(-c2nnc(Nc3ccccc3)c3ccccc23)cc1	-1.27%
COc1cc(C(=O)OCc2ccc([N+](=O)[O-])cc2)cc(OC)c1OC	-2.12%
COC(=O)c1sc2[nH]c(=S)n(N)c(=O)c2c1C	-5.75%
CCN1CCN(C(c2cccnc2)c2cc(Cl)c3cccnc3c2O)CC1 (stereo not given)	15.4%
CCOC(=O)N1CCC(=NNC(N)=O)CC1	2.99%
CCn1c(NC(=O)c2nn(C)cc2Br)nc2ccccc21	2.02%
COc1cc(C(=S)N2CCOCC2)ccc1O	-0.65%
CC(NC(=S)NNS(=O)(=O)c1ccc(C(C)(C)C)cc1)c1ccccc1 (stereo not given)	96.5% (active)
CCOC(=O)CNC(=O)/C(=C\c1ccc(F)cc1)NC(=O)c1ccccc1	0.01%
COC(=O)Cc1csc(/N=C/c2c(O)n(-c3cccc(C(F)(F)F)c3)c(=O)c3ccccc23)n1	1.31%
COC(=O)c1c(C)c(C)nc(N)c1C#N	-1.17%
Cc1cc(C)nc(Nc2n[nH]c(-c3ccccc3N)n2)n1	4.42%
CC(C)N(C(=O)c1ccc(-c2ccccc2F)cc1)C(C)C	6.78%
CC1=C/C(=N\OS(=O)(=O)c2ccccc2)C=CC1=O	17.7%
CC(C)(C)NC(=O)C(=O)NN=C1CCCCCCC1	39.2% (active)
O=C(N/N=C/c1ccc([N+](=O)[O-])cc1)c1c[nH]c2ccccc12	-2.85%
